# Reference: PubChem BioAssay (Tox21)
# Values without a mark were called inactive. Results filed as inconclusive are left out. A call without a number means that no potency is given here. The source made the active and inactive calls. Unless noted, calls come from the whole dose curve.
# Tests used:
# [1] = Nuclear factor erythroid 2-related factor 2/antioxidant responsive element (Nrf2/ARE) small molecule agonists: qHTS cell viability counter screen in human keratinocytes (AID 1919968; active = well fitted curve in the direction sought with a large enough effect in the repeat runs; an effect the other way counts as inactive or inconclusive; note: nearly all actives have a fitted effect of over 55% in size)
# Procedure, shortened: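 KeratinoSens HaCaT cells, 1,500/well, preincubated 5 h, then exposed to compounds in DMSO for 23 h at 37 C/5% CO2. Viability read as CellTiter-Fluor fluorescence after 1 h, in the same wells as the ARE-luciferase read.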
# [2] = Nuclear factor erythroid 2-related factor 2/antioxidant responsive element (Nrf2/ARE) small molecule agonists: luciferase reporter gene qHTS assay in human keratinocytes (AID 1919969); note: nearly all actives have a fitted effect of over 35% in size; note: potency is the fitted concentration of half-maximal effect
# [3] = target: Gonadotropin-releasing hormone receptor (Homo sapiens) (UniProt P30968); experiment: Human gonadotropin-releasing hormone receptor (GnRHR) small molecule agonists, calcium flux assay in GnRHR-HEK293 cells (AID 1920063); note: nearly all actives have a fitted effect of over 35% in size
# Chain of Gonadotropin-releasing hormone receptor (Homo sapiens) (P30968 whole entry, looked up): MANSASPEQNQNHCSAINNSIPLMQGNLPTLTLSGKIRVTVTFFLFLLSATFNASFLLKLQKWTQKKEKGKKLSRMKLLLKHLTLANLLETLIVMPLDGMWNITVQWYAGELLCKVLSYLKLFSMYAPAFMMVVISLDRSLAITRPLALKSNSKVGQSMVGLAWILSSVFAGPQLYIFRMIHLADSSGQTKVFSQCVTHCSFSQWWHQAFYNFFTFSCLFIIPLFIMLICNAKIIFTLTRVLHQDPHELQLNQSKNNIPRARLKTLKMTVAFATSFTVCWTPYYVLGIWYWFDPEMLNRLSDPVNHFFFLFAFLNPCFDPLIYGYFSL
# Procedure, shortened: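 HEK293 cells stably expressing human GnRHR were dye-loaded for 1 h at 37 C. Compound was added in agonist mode and fluorescence (Ex/Em 480/540) recorded kinetically for 3 min. Fifteen concentrations, triplicates.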
# [4] = target: KiSS-1 receptor (Homo sapiens) (UniProt Q969F8); experiment: Human kisspeptin (KISS1R) small molecule agonists, calcium flux assay in KISS1R-HEK293 cells (AID 1920064; active = well fitted curve in the direction sought with a large enough effect in the repeat runs; an effect the other way counts as inactive or inconclusive)
# Chain of KiSS-1 receptor (Homo sapiens) (Q969F8 whole entry, looked up): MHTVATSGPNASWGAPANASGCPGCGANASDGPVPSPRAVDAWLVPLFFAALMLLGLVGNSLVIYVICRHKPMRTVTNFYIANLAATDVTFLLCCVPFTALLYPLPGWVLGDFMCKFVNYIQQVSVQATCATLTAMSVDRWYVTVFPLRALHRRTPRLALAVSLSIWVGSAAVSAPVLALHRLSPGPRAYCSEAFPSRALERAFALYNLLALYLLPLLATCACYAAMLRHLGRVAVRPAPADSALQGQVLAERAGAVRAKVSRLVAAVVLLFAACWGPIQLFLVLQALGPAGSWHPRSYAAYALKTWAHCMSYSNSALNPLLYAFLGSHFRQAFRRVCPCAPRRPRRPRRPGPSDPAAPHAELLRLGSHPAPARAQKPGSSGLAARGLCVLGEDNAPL
# Procedure, shortened: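 HEK293 cells stably expressing human KISS1R were loaded with calcium dye for 1 h at 37 C, then given compound; fluorescence (Ex/Em 480/540) was read kinetically for 3 min. Fifteen concentrations, triplicate.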
# [5] = G protein-coupled receptor (GPCR) small molecule agonists, calcium flux assay: HEK293 wild type cell line counter screen (AID 1920065)
# Procedure, shortened: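 Wild-type HEK293 cells plated 18 h, loaded with calcium dye 1 h at 37 C, then compounds added in agonist mode (ATP as positive control). Kinetic fluorescence Ex/Em 480/540 recorded 3 min at 1 sec intervals; 15 concentrations, triplicate.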
# [6] = p53 small molecule agonists, cell-based qHTS assay with human liver microsomes (AID 1963577)
# Procedure, shortened: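 p53RE-bla reporter cells were pre-incubated 5 h at 37 C, then treated with compounds plus human liver microsomes (0.5 mg/mL final) and NADPH (0.5 mg/mL final) for 16 h at 37 C. Beta-lactamase activity was read by LiveBLAzer fluorescence after 2 h at room temperature.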
# [7] = p53 small molecule agonists, cell-based qHTS assay with rat liver microsomes (AID 1963578)
# Procedure, shortened: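 p53RE-bla cells were exposed to compounds together with rat liver microsomes (0.5 mg/mL final) and NADPH (0.5 mg/mL final) for 16 h at 37 C, then read by LiveBLAzer beta-lactamase fluorescence after 2 h at room temperature.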
# [8] = p53 small molecule agonists, cell-based qHTS assay with human liver microsomes: qHTS cell viability counter screen (AID 1963579); note: nearly all actives have a fitted effect of over 45% in size
# Procedure, shortened: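 p53RE-bla cells (4,000/well) were pre-incubated 5 h at 37 C, then given compounds in DMSO plus human liver microsomes (0.5 mg/mL final) and NADPH (0.5 mg/mL final) for 16 h at 37 C. Viability was read by CellTiter-Glo luminescence.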
# [9] = p53 small molecule agonists, cell-based qHTS assay with rat liver microsomes: qHTS cell viability counter screen (AID 1963580); note: nearly all actives have a fitted effect of over 45% in size
# Procedure, shortened: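 Viability is assessed in parallel with the p53 reporter read: HCT-116 p53RE-bla cells receive compounds plus rat microsomes and NADPH (0.5 mg/mL final apiece), incubate 16 h at 37 C, and then CellTiter-Glo luminescence is recorded.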
# [10] = p53 small molecule agonists, cell-based qHTS assay: qHTS cell viability counter screen (AID 1963581); note: nearly all actives have a fitted effect of over 45% in size
# Procedure, shortened: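 p53RE-bla HCT-116 cells, compounds added 5 h after plating and incubated 16 h at 37 C. Cytotoxicity measured in the same wells as intracellular ATP by CellTiter-Glo luminescence after 30 min at room temperature.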
# [11] = p53 small molecule agonists, cell-based qHTS assay (AID 1963582; active = well fitted activation curve with a large enough effect in the signal ratio in the repeat runs, not every such curve was filed as active; the % refers to the signal ratio)
# Procedure, shortened: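 p53RE-bla reporter cells, compounds added in DMSO after 5 h plating, incubated 16 h at 37 C. Beta-lactamase read via 2 h room-temperature LiveBLAzer B/G FRET substrate, fluorescence intensity.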
# [12] = target: 5-hydroxytryptamine receptor 2A (Homo sapiens) (UniProt P28223); experiment: 5-hydroxytryptamine receptor 2A (HTR2A) small molecule antagonists, cell-based qHTS assay (AID 1963586); note: nearly all actives have a fitted effect of over 45% in size
# Chain of 5-hydroxytryptamine receptor 2A (Homo sapiens) (P28223 whole entry, looked up): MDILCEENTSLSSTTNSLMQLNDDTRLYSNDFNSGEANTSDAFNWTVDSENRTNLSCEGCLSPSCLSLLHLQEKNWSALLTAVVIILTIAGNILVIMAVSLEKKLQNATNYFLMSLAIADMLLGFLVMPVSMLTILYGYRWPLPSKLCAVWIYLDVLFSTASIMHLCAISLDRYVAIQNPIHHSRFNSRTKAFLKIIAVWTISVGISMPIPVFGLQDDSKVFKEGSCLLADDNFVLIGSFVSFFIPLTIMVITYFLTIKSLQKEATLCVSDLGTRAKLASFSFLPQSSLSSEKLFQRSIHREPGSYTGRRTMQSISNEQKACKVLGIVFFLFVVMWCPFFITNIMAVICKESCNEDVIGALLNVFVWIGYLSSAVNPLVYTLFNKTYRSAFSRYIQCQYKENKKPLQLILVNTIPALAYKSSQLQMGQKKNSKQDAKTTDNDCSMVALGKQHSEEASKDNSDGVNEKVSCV
# Procedure, shortened: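 Antagonist-mode intracellular calcium assay: DOI (4 nM) added after 5 min compound pre-incubation at room temperature to dye-loaded HTR2A-CHO cells. Fluorescence followed for 3 min, sampled every second.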
# [13] = target: 5-hydroxytryptamine receptor 2A (Homo sapiens) (UniProt P28223); experiment: 5-hydroxytryptamine receptor 2A (HTR2A) small molecule agonists, cell-based qHTS assay (AID 1963587); note: nearly all actives have a fitted effect of over 30% in size
# Procedure, shortened: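 CHO cells stably expressing human HTR2A, plated 18 h, loaded with calcium dye 1 h at 37 C. Agonist mode: compounds added and intracellular calcium fluorescence recorded kinetically for 2 min at 1 sec intervals.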
# [14] = target: Muscarinic acetylcholine receptor M1 (Homo sapiens) (UniProt P11229); experiment: Cholinergic receptor muscarinic 1 (CHRM1) small molecule antagonists, cell-based qHTS assay (AID 1963588); note: nearly all actives have a fitted effect of over 40% in size
# Chain of Muscarinic acetylcholine receptor M1 (Homo sapiens) (P11229 whole entry, looked up): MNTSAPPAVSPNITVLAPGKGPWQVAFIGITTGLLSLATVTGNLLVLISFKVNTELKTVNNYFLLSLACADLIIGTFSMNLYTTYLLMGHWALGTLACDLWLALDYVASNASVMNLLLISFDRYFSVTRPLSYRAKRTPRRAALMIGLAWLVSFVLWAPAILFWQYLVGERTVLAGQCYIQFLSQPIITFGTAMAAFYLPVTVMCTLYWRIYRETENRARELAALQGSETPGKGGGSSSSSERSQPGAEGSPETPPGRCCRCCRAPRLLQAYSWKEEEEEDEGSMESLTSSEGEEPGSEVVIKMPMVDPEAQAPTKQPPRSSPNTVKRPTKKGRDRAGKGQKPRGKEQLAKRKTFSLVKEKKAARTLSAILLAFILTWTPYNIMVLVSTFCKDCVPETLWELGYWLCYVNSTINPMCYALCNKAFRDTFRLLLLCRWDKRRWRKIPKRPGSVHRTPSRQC
# Procedure, shortened: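 CHRM1-CHO calcium-flux assay, antagonist mode. Cells were seeded 18 h, dye-loaded 1 h at 37 C and given compound for 5 min at RT, then acetylcholine was added at 50nM. FDSS fluorescence was read 3 min; 15 concentrations, three runs.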
# [15] = target: Muscarinic acetylcholine receptor M1 (Homo sapiens) (UniProt P11229); experiment: Cholinergic receptor muscarinic 1 (CHRM1) small molecule agonists, cell-based qHTS assay (AID 1963589); note: nearly all actives have a fitted effect of over 35% in size
# Procedure, shortened: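 CHO cells stably expressing human CHRM1 were loaded with calcium dye for 1 h at 37 C, then compound was added in agonist mode. Intracellular calcium fluorescence was followed kinetically at 1 s intervals. Fifteen concentrations were tested in three independent runs.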
# [16] = cAMP Responsive Elements (CRE) small molecule agonists, cell-based qHTS assay (AID 1963590)
# Procedure, shortened: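 CRE-bla HEK 293T cells, 2,000/well in DMEM with 10% dialyzed FBS and 25 mM HEPES, pre-incubated 18 h at 37 C, then exposed to compound 3 h at 37 C. Beta-lactamase reporter read with LiveBLAzer B/G FRET substrate after 2 h at room temperature.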
# [17] = cAMP Responsive Elements (CRE) small molecule antagonists, cell-based qHTS assay (AID 1963591; active = well fitted inhibition curve with a large enough effect in the signal ratio in the repeat runs, not every such curve was filed as active; the % refers to the signal ratio)
# Procedure, shortened: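 CRE-bla HEK293T cells plated 18 h, then given compound plus NKH477 at 0.25 uM final for 3 h at 37C. Beta-lactamase reporter read with LiveBLAzer B/G FRET substrate after 2 h at room temperature.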
# [18] = target: Beta-2 adrenergic receptor (Homo sapiens) (UniProt P07550); experiment: Adrenergic beta2 receptor (ADRB2) small molecule antagonists, cell-based qHTS assay (AID 1963592); note: series mostly up to about 92 µM; nearly all actives have a fitted effect of over 50% in size
# Chain of Beta-2 adrenergic receptor (Homo sapiens) (P07550 whole entry, looked up): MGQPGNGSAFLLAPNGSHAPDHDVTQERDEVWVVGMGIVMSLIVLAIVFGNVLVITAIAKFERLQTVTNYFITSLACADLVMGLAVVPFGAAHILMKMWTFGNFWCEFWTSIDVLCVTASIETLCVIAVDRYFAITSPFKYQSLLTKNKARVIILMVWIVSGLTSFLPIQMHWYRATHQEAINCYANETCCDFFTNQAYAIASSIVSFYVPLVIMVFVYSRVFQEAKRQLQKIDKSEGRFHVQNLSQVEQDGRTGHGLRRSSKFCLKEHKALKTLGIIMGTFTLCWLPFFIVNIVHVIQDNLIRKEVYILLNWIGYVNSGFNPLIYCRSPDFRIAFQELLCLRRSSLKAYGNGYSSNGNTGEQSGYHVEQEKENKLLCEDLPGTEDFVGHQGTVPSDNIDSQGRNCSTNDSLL
# Procedure, shortened: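 Cells (CHO, stable ADRB2 overexpression) incubated 18-20hr at 37C; compounds added from DMSO; agonist mix (1nM isoproterenol, 100uM IBMX, 25uM Ro-20-1724) added; 0.5hr RT; d2-cAMP and anti-cAMP-cryptate added; 1hr RT; 665/615 nm read.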
# [19] = target: D(2) dopamine receptor (Homo sapiens) (UniProt P14416); experiment: Dopamine D2 receptor (DRD2) small molecule agonists, cell-based qHTS assay (AID 1963594); note: nearly all actives have a fitted effect of over 35% in size
# Chain of D(2) dopamine receptor (Homo sapiens) (P14416 whole entry, looked up): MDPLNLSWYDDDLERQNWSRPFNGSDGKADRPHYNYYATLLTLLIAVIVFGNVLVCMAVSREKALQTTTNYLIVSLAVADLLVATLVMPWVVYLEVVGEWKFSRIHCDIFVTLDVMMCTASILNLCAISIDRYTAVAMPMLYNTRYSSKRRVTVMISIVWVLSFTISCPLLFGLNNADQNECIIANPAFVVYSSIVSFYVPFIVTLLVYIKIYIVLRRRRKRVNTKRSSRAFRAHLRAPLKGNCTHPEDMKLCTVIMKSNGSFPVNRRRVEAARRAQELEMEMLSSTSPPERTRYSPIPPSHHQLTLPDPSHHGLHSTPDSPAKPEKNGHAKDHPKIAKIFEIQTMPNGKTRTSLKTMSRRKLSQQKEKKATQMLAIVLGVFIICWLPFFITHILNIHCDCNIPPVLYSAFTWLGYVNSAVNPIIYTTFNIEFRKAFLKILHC
# Procedure, shortened: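 HEK293 cells stably expressing human DRD2, pre-treated with PDE inhibitor Ro20-1724 (0.1 mM final) and compound 10 min at room temperature, then stimulated with NKH477 (200nM […]) for 30 min. cAMP read by HTRF (665/620 nm).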
# [20] = target: D(2) dopamine receptor (Homo sapiens) (UniProt P14416); experiment: Dopamine D2 receptor (DRD2) small molecule antagonists, cell-based qHTS assay (AID 1963595; active = well fitted inhibition curve with a large enough effect in the signal ratio in the repeat runs, with a control signal flat; the % refers to the signal ratio)
# Procedure, shortened: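 Readout: HTRF cAMP, cAMP-d2 competing with cellular cAMP for anti-cAMP cryptate, read after 1 h. Cells: DRD2-HEK293. Conditions: 0.1 mM Ro20-1724, 12 nM quinpirole, 200 nM NKH477, 30 min RT.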
smiles,measurement,setting,value
CCc1cccc(C)c1N(C(=O)CS(=O)(=O)O)C(C)COC (centres undefined),Potency,[1],inactive
same,Potency,[2],inactive
same,Potency,[3],inactive
same,outcome,[4],inactive
same,outcome,[5],inactive
same,Potency,[6],inactive
same,Potency,[7],inactive
same,Potency,[8],inactive
same,Potency,[9],inactive
same,Potency,[10],inactive
same,Potency,[11],inactive
same,Potency,[12],inactive
same,Potency,[13],inactive
same,Potency,[14],inactive
same,Potency,[15],inactive
same,Potency,[16],inactive
same,Potency,[17],inactive
same,Potency,[18],inactive
same,Potency,[19],inactive
same,Potency,[20],inactive
c1ccc(CCNc2nc(-c3ccccc3)cs2)cc1,Potency,[1],inactive
same,Potency,[2],596 nM (active)
same,Potency,[3],inactive
same,outcome,[4],inactive
same,outcome,[5],inactive
same,Potency,[6],inactive
same,Potency,[7],inactive
same,Potency,[8],inactive
same,Potency,[9],inactive
same,Potency,[10],inactive
same,Potency,[11],inactive
same,Potency,[12],inactive
same,Potency,[13],inactive
same,Potency,[14],inactive
same,Potency,[15],inactive
same,Potency,[16],inactive
same,Potency,[17],inactive
CC(C)C1OCCN1CCOC(=O)NCCCCCCNC(=O)OCCN1CCOC1C(C)C (centres undefined),Potency,[1],inactive
same,Potency,[2],inactive
same,Potency,[3],inactive
same,outcome,[4],inactive
same,outcome,[5],inactive
same,Potency,[6],inactive
same,Potency,[7],inactive
same,Potency,[8],inactive
same,Potency,[9],inactive
same,Potency,[10],inactive
same,Potency,[11],inactive
same,Potency,[12],inactive
same,Potency,[13],inactive
same,Potency,[14],inactive
same,Potency,[15],inactive
same,Potency,[16],inactive
same,Potency,[17],inactive
same,Potency,[18],inactive
same,Potency,[19],inactive
CC(C)(C)C(=O)CC(=O)C(C)(C)C,Potency,[1],inactive
same,Potency,[2],inactive
same,Potency,[3],inactive
same,outcome,[4],inactive
same,outcome,[5],inactive
same,Potency,[6],inactive
same,Potency,[7],inactive
same,Potency,[8],inactive
same,Potency,[9],inactive
same,Potency,[10],inactive
same,Potency,[11],inactive
same,Potency,[12],inactive
same,Potency,[13],inactive
same,Potency,[14],inactive
same,Potency,[15],inactive
same,Potency,[16],inactive
same,Potency,[17],inactive
same,Potency,[18],inactive
same,Potency,[19],inactive
COC(=O)C1CC(=O)C(C(=O)OC)CC1=O (centres undefined),"activity change, negative = cytotoxicity",[1],2.06% [at 8.39 µM]
same,"activity, positive = activation",[2],-3.71% [at 8.39 µM]
same,activity change,[3],"0.483% [at 5.22 µM, hits give high values]"
same,activation,[4],0.0459% [at 6.97 µM]
same,activation,[5],-0.0233% [at 5.23 µM]
same,activation,[6],-0.316% [at 5.99 µM]
same,activation,[7],-0.919% [at 5.99 µM]
same,"activity change, negative = cytotoxicity",[8],-6.82% [at 5.99 µM]
same,"activity change, negative = cytotoxicity",[9],-4.56% [at 5.99 µM]
same,"activity change, negative = cytotoxicity",[10],-4.07% [at 5.99 µM]
same,activation,[11],-3.72% [at 5.99 µM]
same,"activity, negative = inhibition",[12],1.92% [at 5.62 µM]
same,activation,[13],7.2% [at 7.02 µM]
same,"activity, negative = inhibition",[14],62.7% [at 5.58 µM]
same,activation,[15],0.037% [at 6.97 µM]
same,activation,[16],0.379% [at 8.39 µM]
same,"activity change, negative = inhibition",[17],-7.12% [at 8.39 µM]
same,"activity change, negative = inhibition",[18],3.63% [at 8.39 µM]
same,activation,[19],-0.218% [at 8.39 µM]
same,"activity change, negative = inhibition",[20],-0.133% [at 8.38 µM]
CN1C(=O)N(C)C(O)C1O (centres undefined),Potency,[1],inactive
same,Potency,[2],inactive
same,Potency,[3],inactive
same,outcome,[4],inactive
same,outcome,[5],inactive
same,Potency,[6],inactive
same,Potency,[7],inactive
same,Potency,[8],inactive
same,Potency,[9],inactive
same,Potency,[10],inactive
same,Potency,[11],inactive
same,Potency,[12],inactive
same,Potency,[13],inactive
same,Potency,[14],inactive
same,Potency,[15],inactive
same,Potency,[16],inactive
same,Potency,[17],inactive
same,Potency,[18],inactive
same,Potency,[19],inactive
Cn1c(=O)c2c(ncn2CC(=O)O)n(C)c1=O,Potency,[1],inactive
same,Potency,[2],inactive
same,Potency,[3],inactive
same,outcome,[4],inactive
same,outcome,[5],inactive
same,Potency,[6],inactive
same,Potency,[7],inactive
same,Potency,[8],inactive
same,Potency,[9],inactive
same,Potency,[10],inactive
same,Potency,[11],inactive
same,Potency,[12],inactive
same,Potency,[13],inactive
same,Potency,[14],inactive
same,Potency,[15],inactive
same,Potency,[16],inactive
same,Potency,[17],inactive
same,Potency,[18],inactive
same,Potency,[19],inactive
same,Potency,[20],inactive
